Compound activity as filed in PubChem BioAssay.
D1 antagonist – human D1 dopamine receptor antagonism. actives 3.2% (n = 360,000). activity change, negative = inhibition, % at 10 µM. P21728. HEK293 TREx D1 cells, calcium flux, dopamine EC80; active compounds read low; in the data active = activity change below about -30%; note: % is set by controls: 0 for no effect and ±100 for the full control effect
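Using tetracycline-induced force-coupled D1 Hek293 cells and a calcium dye, signals were followed for 180 s after compound, then for 180 s after EC80 dopamine, to detect inhibitors.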
D1 PAM – human D1 dopamine receptor positive modulation | AID 504651 | P21728 | potentiation, % at 10 µM | HEK293 TREx D1 cells, calcium flux, dopamine EC20 potentiation | actives 0.036% (n = 360,000); in the data active = potentiation above about 30%; note: 0% is about no effect
D1 agonist – agonists of human D1 dopamine receptor; P21728; HEK293 T-REx D1 cells, calcium flux, agonist mode; activation, % at 2 µM; actives 1% (n = 360,000); AID 504660; in the data active = activation above about 30%; note: 0% is about no effect
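Agonism was scored from calcium flux recorded over 180 s (1 read/s) after pintool compound addition, following a 10-cycle baseline. Cells were inducible force-coupled HEK293 TREx D1, plated overnight at 30 C and loaded with no-wash calcium dye.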
D3 antag – blocks the human D3 dopamine receptor; actives 2.5% (n = 360,000); D3R cells, DiscoveRx beta-arrestin luminescence, antagonist mode; active compounds read low; max response, negative = inhibition, %; P35462; in the data active = max response below about -50%; note: % is set by controls: 0 for no effect and ±100 for the full control effect
Target sequence (P35462 whole entry, looked up): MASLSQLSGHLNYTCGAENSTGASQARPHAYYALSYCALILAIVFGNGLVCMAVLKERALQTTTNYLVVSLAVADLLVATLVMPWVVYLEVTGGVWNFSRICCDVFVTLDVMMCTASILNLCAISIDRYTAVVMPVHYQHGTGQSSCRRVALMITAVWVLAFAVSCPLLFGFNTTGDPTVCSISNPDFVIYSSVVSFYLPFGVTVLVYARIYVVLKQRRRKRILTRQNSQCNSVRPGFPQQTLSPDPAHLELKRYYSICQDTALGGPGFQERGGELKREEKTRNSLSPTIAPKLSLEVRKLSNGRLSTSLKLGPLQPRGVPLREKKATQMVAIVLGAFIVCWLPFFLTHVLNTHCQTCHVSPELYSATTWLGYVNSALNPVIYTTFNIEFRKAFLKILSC
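Cells plated overnight at 1500 cells/well, then exposed to library compounds with dopamine controls for 90 minutes at 37 degrees C. DiscoveRx reagent added for 30–60 minutes at room temperature; luminescence read, quantitative HTS format.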
D3 ag – D3 dopamine receptor (human) agonism; max activation, %; D3R DiscoveRx beta-arrestin cells, luminescence, 90 min; P35462; actives 0.58% (n = 410,000); AID 652048; in the data active = max activation above about 30%; note: 0% is about no effect
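Agonist mode: compounds and dopamine controls were applied to plated cells for 90 min at 37 degrees C after an overnight attachment at 1500 cells/well. Luminescent read-out followed 30 - 60 minutes at room temperature with DiscoveRx detection reagent.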
Numbers without * were called inactive; ? = inconclusive; nt = no result given. A selection: hits, their analogues and other compounds. The true share with any hit is near 6%.

SMILES | D1 antagonist | D1 PAM | D1 agonist | D3 antag | D3 ag
O=C(CSc1nnc(NC(=O)c2c(F)cccc2Cl)s1)Nc1ccccc1F | -3.5 | -6.0 | 2.0 | -3.5 | -1.7
CC(C)c1ccc(NC(=O)c2cc(S(=O)(=O)NCc3ccccc3Cl)ccc2F)cc1 | 2.1 | -2.5 | 0.9 | nt | -5.6
Cc1ccccc1-c1noc(-c2ccccc2C(=O)NCC2CCCO2)n1 (stereo not given) | -30.3* | -0.8 | 0.4 | 22.6 | 5.4
C#CCOCCOCCOCCNc1nc(N2CCN(C(=O)CCCCCCCCCCNC(=O)Cn3cc(CCCCCN)nn3)CC2)nc(N2CCN(C(=O)CCCCCCCCCCNC(=O)Cn3cc(C[C@@H](C)O)nn3)CC2)n1 | 8.5 | 42.5* | 25.7 | 4.6 | -7.2
CCOc1ccc(C2N(c3ccc(OC)cc3)C(=O)C3CCCN32)cc1OC (stereo not given) | 5.2 | nt | 1.4 | -11.7 | -0.6
COCCNC(=O)C1(C)CCN(Cc2cccc(Oc3ccccc3)c2)C1 (stereo not given) | nt | nt | nt | -22.8 | -11.6
CN=c1scc(-c2ccccc2F)n1/N=C/c1ccc(O)c(O)c1O | -40.6* | -9.7 | 18.5 | 11.5 | 107.3*
CC(C)CNS(=O)(=O)c1ccc(OCC(=O)Nc2ccc3c(c2)OCCO3)cc1 | -12.4 | -7.0 | 4.1 | 2.8 | -8.5
CC(=O)NC(c1cc(Cl)c2cccnc2c1O)C(C)C (stereo not given) | -6.0 | 3.4 | 4.5 | nt | nt
CC(C)(C)c1nn(-c2ccccc2)c2[nH]c(=O)c(C=O)cc12 | 8.3 | 7.8 | 3.9 | -101.2* | -33.8
COc1ccc(NC(=O)c2cnn(-c3ccc(C)cc3)c2-n2cccc2)cc1Cl | -31.0* | -4.5 | 4.5 | nt | -1.6
CCOC(=O)c1c(C)[nH]c(C(=O)OCc2ccccc2F)c1C | 7.4 | 9.4 | 30.6* | -4.6 | 5.0
CCC1CCCCN1C(=S)Nc1ccc(OC(F)F)cc1 (stereo not given) | -43.2* | -0.4 | 18.7 | 5.4 | 2.6
Cc1cccc(N(CC(=O)NCc2ccco2)C(=O)CCC(=O)Nc2nccs2)c1C | 5.3 | nt | 3.9 | -15.4 | -19.9
Cc1nc(SCC(=O)N2CCN(c3ccccn3)CC2)c(C#N)c(C)c1C | nt | nt | nt | 32.3 | -1.9
COc1ccc(C2C3=C(CCCC3=O)N(CC(=O)O)C3=C2C(=O)CCC3)cc1Cl | -2.2 | 2.7 | 7.6 | 10.6 | -6.6
O=C(C1COc2ccccc2O1)N1CCN(c2nc3ccccc3s2)CC1 (stereo not given) | -62.1* | -7.6 | 5.9 | 8.1 | 4.4
COC(=O)c1sccc1NC(=O)c1cc(-c2cc(C)ccc2C)nc2ccccc12 | 19.2 | -0.9 | 5.2 | 19.5 | 25.5
COc1cc([N+](=O)[O-])cc(/C=N/NC(=O)CSc2nnc(-c3ccccc3)n2C)c1O | -16.2 | 3.9 | 0.0 | -51.9* | -5.2
O=C(NCCc1ccccc1)C1CC(=O)N(C2CCCCC2)C1 (stereo not given) | -13.4 | 3.6 | 1.7 | -9.1 | -2.1
O=C(COC(=O)c1cc([N+](=O)[O-])ccc1N1CCOCC1)Nc1ccccc1OC(F)F | -30.8* | -12.4 | 5.7 | -13.1 | -6.7
Cn1c(NC2CCCCC2)c(N=O)c(=O)n(C)c1=O | 21.7 | -1.1 | 4.6 | 0.4 | 0.4
COc1cc2c(cc1OC)C(c1cccs1)N(C(=O)C(C)C)CC2 (stereo not given) | -78.1* | -10.7 | -1.1 | 21.6 | -10.9
NC(=Nc1nc(-c2ccccn2)cc2ccccc12)c1ccccn1 | nt | nt | nt | 47.4 | 5.3
O=[N+]([O-])c1cc(CSC2=NCCN2)ccc1O | -55.0* | 2.3 | 0.4 | -11.6 | 1.3
SMILES | D1 antagonist | D1 PAM | D1 agonist | D3 antag | D3 ag
CCc1nn(CC(=O)NCCCN2CCOCC2)c(=O)c2cc3sccc3n12 | -4.0 | -4.4 | 0.9 | ? | -6.2
Cc1ccccc1Cn1c(=O)n(CCC(=O)NCc2ccco2)c(=O)c2sccc21 | 5.2 | 1.1 | -1.2 | nt | 6.4
O=C(NCc1ccc(OC(F)(F)F)cc1)c1cccc2c1C(=O)c1ccc(N3CCCC3)cc1S2(=O)=O | nt | nt | nt | -50.7* | -12.8
c1ccc2c(OCCCN3CCCCCC3)cccc2c1 | 20.7 | -9.9 | 22.4 | -60.2* | -16.3
O=C(COC(=O)c1ccc(Cl)c(S(=O)(=O)N2CCOCC2)c1)NCc1ccco1 | 9.9 | 0.1 | 6.7 | -6.4 | -0.7
CCN1CCCC1CNC(=O)c1ccc(Sc2ccc(F)cc2)c([N+](=O)[O-])c1 (stereo not given) | -1.2 | -2.0 | 16.2 | -76.7* | -7.7
COC(=O)c1c(C)sc(-c2c(-c3cccc(Cl)c3)[nH]c3c2c(=O)[nH]c(=O)n3C)c1O | 5.1 | -1.4 | 62.2* | nt | 5.5
COc1ccc(CCN2CCCC(CN(C)Cc3cc(OC)ccc3OC)C2)cc1 (stereo not given) | -1.7 | -8.3 | 0.7 | -10.8 | -16.6
O=C(NNc1ccccc1[N+](=O)[O-])Nc1ccc(Cl)c(Cl)c1 | -27.4 | 3.5 | 14.0 | -6.8 | -5.5
CCC(C)NCCOc1ccc(Br)cc1 (stereo not given) | 10.2 | -4.7 | 4.9 | -67.8* | -5.3
NC(=O)c1ccsc1NC(=O)COC(=O)CNC(=O)c1ccc(Cl)cc1 | nt | nt | nt | 5.3 | 6.2
CC1=C(C(=O)N(C(C)C)C(C)C)CC(CC(=O)NCc2cccs2)C(=O)N1Cc1ccc(C(C)(C)C)cc1 (stereo not given) | nt | nt | nt | -11.0 | -7.0
COC(=O)c1cccc(NC(=O)Nc2ccc(Cl)c(Cl)c2)c1 | -18.5 | -6.0 | 11.3 | 15.7 | -2.2
CC(=O)c1ccc(OC(=O)C2c3ccccc3Oc3ccccc32)cc1 | -4.1 | 3.9 | 6.3 | -27.2 | -0.8
O=C(O)c1ccccc1-c1c2cc(I)c(=O)c(I)c-2oc2c(I)c(O)c(I)cc12 | nt | nt | nt | -61.7* | -28.7
CCNC(=O)C1(C)CCN(C(=O)c2ccc(OC)c(OC)c2)C1 (stereo not given) | nt | nt | nt | 3.5 | 5.6
COc1cccc(C(C(=O)NCC2CCCO2)N(C(=O)Cn2nnc3ccccc32)c2ccc(NC(C)=O)cc2)c1OC (stereo not given) | 5.2 | -6.9 | 3.3 | 2.6 | -6.8
CC(C)(C)c1ccc(OCc2ccc(C(=O)NCc3cccnc3)o2)cc1 | -2.8 | -4.7 | 21.5 | 29.2 | 5.2
CCOC(=O)C1(Cc2ccccc2)CCN(Cc2csc(C(C)=O)c2)CC1 | -34.2* | -8.7 | 0.1 | -28.1 | -12.4
CC(=O)c1ccc(N2CCN(C(=O)CCCCn3c(=O)[nH]c4ccccc4c3=O)CC2)cc1 | -32.2* | -5.0 | 5.2 | nt | 0.0
OC(COc1ccc(Br)cc1)CN1CCN(c2ccccc2)CC1 (stereo not given) | -46.3* | -5.9 | 12.1 | -51.5* | 15.5
Cc1ccc(Cn2c(CN3CCN(C(=O)c4ccco4)CC3)nc3c2c(=O)n(C)c(=O)n3C)cc1 | -4.0 | 3.9 | 8.3 | 20.4 | 37.0*
Cc1ccc(OC(=O)C2c3ccccc3Oc3ccccc32)cc1C | -12.0 | -3.6 | 31.7* | 7.5 | 9.2
CCN(CC)S(=O)(=O)c1cc(OC)ccc1N=Nc1ccc(O)c2ncccc12 | -0.5 | 2.5 | 2.3 | -108.4* | -6.9
O=C(Nc1cccc(-c2cn3ccccc3n2)c1)c1cc2ccccc2oc1=O | -35.3* | 3.1 | 0.0 | -19.1 | -13.3
CC1(C(=O)Nc2ccc3c(c2)OCCO3)CCC(=O)N1C1CC1 (stereo not given) | nt | nt | nt | 35.5 | 8.1
COC(=O)c1scc(C)c1NC(=O)c1ccccc1F | -37.1* | -3.5 | 0.7 | -1.6 | 4.4
